Screening data from PubChem BioAssay.
MITF TRPM1 HTS: activators of MITF-driven TRPM1 promoter activity in SK-MEL-5 cells | SK-MEL-5 TRPM1-promoter luciferase, 24 h; % of positive control, neutral wells = 0 | activation, % at 12.5 µM | 300,000 tested, 0.75% active | AID 588334;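 active = mean activation of at least 80% with every replicate also reaching 80%; inconclusive = mean reaches 80% but some replicate falls short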;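 note: 0% = neutral control wells and 100% = parthenolide positive control wells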
MITF TRPM1 inh: inhibitors of MITF-driven TRPM1 promoter in melanoma cells | SK-MEL-5 TRPM1 promoter luciferase, 24 h | inhibition, % at 12.5 µM | 330,000 tested, 0.83% active | AID 488899;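 active = mean inhibition across replicates of 60% or more, whatever share of single replicates reaches that level; inconclusive = some that reach 60%, reason not given; inactive = mean inhibition across replicates below 60%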
EBV LMP1 NFkB: Epstein-Barr LMP1 NF-kappaB reporter inhibition; LMP1-induced NF-kappaB luciferase reporter cells, luminescence; inhibition, % at 12.5 µM; 350,000 tested, 0.69% active; AID 504558; in the data active = inhibition above about 41%; inconclusive = no clear call, values can overlap the other calls;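 note: 0% = neutral control wells and 100% = reference inhibitor control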
TWEAK-Fn14 inh: blocks TWEAK-Fn14 interaction in a reporter cell assay. TWEAK-stimulated Fn14 reporter cells, luciferase luminescence, 8 h. inhibition, % at 10 µM. 360,000 tested, 2% active. AID 1159606; in the data active = inhibition above about 50%
TROY signal inh: blocks TROY-dependent signaling in reporter cells. Q293 LMP1-TROYcd NF-kB luciferase reporter, 4 h. inhibition, % at 10 µM. 360,000 tested, 0.98% active;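 active = compounds whose plate-normalised and pattern-corrected inhibition of the luciferase reporter signal at the single screening dose is 50% or more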
LGR2 antag: blocks bursicon-induced cAMP signaling via Drosophila LGR2; HEK293 LGR2, CRE-luciferase, bursicon-stimulated, 4 h; AID 720647; inhibition, % at 9.99 µM; 380,000 tested, 0.35% active;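 active = drop in luminescence signal, shown as inhibition above about 50% in the replicate tests, limit read from the data, passing the limit was not always enough; inconclusive = probably only some replicates passing the limit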;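 note: agonist challenge used bursicon conditioned medium at about half maximal strength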
An asterisk follows results filed as active. Shown are actives, neighbours in structure and some others; about 3% of the full set was active somewhere.

Results for O=[N+]([O-])c1ccc(N2CCOCC2)c2c1no[n+]2[O-] ?
EBV LMP1 NFkB: 0; TWEAK-Fn14 inh: 103*; TROY signal inh: 38

Results for CCCNC(=O)[C@H]1[C@H](CO)[C@H]2Cn3c(cccc3=O)[C@H]2N1CC ?
LGR2 antag: 6

What do the screens show for `COC(=O)[C@@H]1[C@@H](CO)[C@@H]2Cn3c(ccc(C4=CCCC4)c3=O)[C@H]1N2CC1CCCC1`?
LGR2 antag: 11

What do the screens show for `Cc1ccc(-c2cc(-c3ccccc3)cc(-c3ccccc3)[n+]2-c2ccccc2)cc1`?
MITF TRPM1 HTS: -103; MITF TRPM1 inh: 103*; EBV LMP1 NFkB: 32; TWEAK-Fn14 inh: 104*; TROY signal inh: 84*; LGR2 antag: -2

Results for COC1CCC(OC2CC(C3(C)CCC4(CC(O)C(C)C(C(C)/C=C(\C)C(=O)C(C)CC(C)C(=O)O)O4)O3)OC3(OC(C4OC(O)(CO)C(C)CC4C)CC3C)C2C)OC1C (stereo unspecified) ?
MITF TRPM1 inh: 84*; EBV LMP1 NFkB: -10; TWEAK-Fn14 inh: 50*; TROY signal inh: 55*

What do the screens show for `CCCCCc1nc2ccccc2c(=O)n1-c1ccccc1[N+](=O)[O-]`?
MITF TRPM1 HTS: 5; MITF TRPM1 inh: -7; EBV LMP1 NFkB: 2; TWEAK-Fn14 inh: -11; TROY signal inh: 3; LGR2 antag: 14

Results for Oc1cc(Cl)c(Cl)c(Cl)c1Cl ?
MITF TRPM1 HTS: -5; MITF TRPM1 inh: 8; EBV LMP1 NFkB: 6; TWEAK-Fn14 inh: 15; TROY signal inh: 54*; LGR2 antag: 14

How did CC=Cc1ccc2n(c1=O)C[C@H]1[C@H](CO)[C@@H](C(=O)O)[C@@H]2N1S(=O)(=O)c1ccccc1C (mixture of isomers) do in these assays?
LGR2 antag: 3

How did COc1ccc(C[C@H]2NC[C@H](O)[C@H]2OC(C)=O)cc1 do in these assays?
MITF TRPM1 HTS: -81; MITF TRPM1 inh: 83*; EBV LMP1 NFkB: 91*; TWEAK-Fn14 inh: 97*; TROY signal inh: 82*

What do the screens show for `O=c1[nH]c(CN2CC=C(c3ccccc3)CC2)nc2cc(C(F)(F)F)ccc12`?
MITF TRPM1 HTS: 2; MITF TRPM1 inh: -4; EBV LMP1 NFkB: 44*; TWEAK-Fn14 inh: 11; TROY signal inh: 2

Results for Cc1cc2c(C(C)C)c(O)c(O)c(C=O)c2c(O)c1-c1c(C)cc2c(C(C)C)c(O)c(O)c(C=O)c2c1O ?
TWEAK-Fn14 inh: 102*; TROY signal inh: 66*; LGR2 antag: 38

Results for CC=Cc1ccc2n(c1=O)C[C@H]1[C@H](CO)[C@@H](C(=O)N(C)C)[C@@H]2N1C (mixture of isomers) ?
LGR2 antag: -11

What do the screens show for `COC(=O)[C@H]1[C@H](CO)[C@H]2Cn3c(ccc(C4=CCCC4)c3=O)[C@@H]1N2S(=O)(=O)c1cn(C)cn1`?
LGR2 antag: 8

How did CNC(=O)O/N=C(\C)Cc1nnn(-c2cc(C)on2)n1 do in these assays?
MITF TRPM1 inh: 0; EBV LMP1 NFkB: 1; TWEAK-Fn14 inh: 21; TROY signal inh: 73*; LGR2 antag: -12

Results for CN(C)C(=O)Oc1ccc2c(c1)O/C(=C\c1cccc(Cl)c1)C2=O ?
MITF TRPM1 HTS: 64; MITF TRPM1 inh: -65; EBV LMP1 NFkB: -21; TWEAK-Fn14 inh: 0; TROY signal inh: -42; LGR2 antag: -43

How did COC(=O)[C@H]1[C@H](CO)[C@H]2Cn3c(ccc(-c4cccc(F)c4)c3=O)[C@@H]1N2Cc1cccnc1 do in these assays?
LGR2 antag: -2

Results for N#Cc1cccc(-c2ccc([C@H]3[C@@H](CO)N4CCCCN(C(=O)Cc5ccccc5)C[C@H]34)cc2)c1 ?
LGR2 antag: 10

Results for ClCCN(CCCl)c1ccc(-n2cnc3c(Cl)ncnc32)cc1 ?
MITF TRPM1 HTS: -82; MITF TRPM1 inh: 84*; EBV LMP1 NFkB: 23; TWEAK-Fn14 inh: 75*; TROY signal inh: 36; LGR2 antag: 22

How did CCC(=O)[C@@H](C)[C@@H](O)[C@H](C)C[C@@H](C)C1OC(=O)C[C@@]2(O)CC=C(C)C(O2)C(C)=CCCC[C@H](O[C@H]2C[C@@H](OC(N)=O)[C@H](O)[C@@H](C)O2)C=C[C@H](C)C[C@H]1C (stereo partly specified) do in these assays?
TWEAK-Fn14 inh: 89*; TROY signal inh: 29

What do the screens show for `CCOC(=O)c1ccccc1C(=O)OCC`?
MITF TRPM1 HTS: -10; MITF TRPM1 inh: 9; EBV LMP1 NFkB: -2; TWEAK-Fn14 inh: -13; TROY signal inh: 4; LGR2 antag: 2

How did Cc1cccc(C)c1-n1nnnc1C(c1cc2ccccc2o1)N1CCC(n2c(=O)[nH]c3ccccc32)CC1 (stereo unspecified) do in these assays?
TWEAK-Fn14 inh: 102*; TROY signal inh: 77*; LGR2 antag: 78*

How did COC1C(OC(=O)c2ccc(C)[nH]2)C(O)C(Oc2ccc3c(O)c(NC(=O)c4ccc(O)c(CC=C(C)C)c4)c(=O)oc3c2Cl)OC1(C)C (stereo unspecified) do in these assays?
MITF TRPM1 HTS: -11; MITF TRPM1 inh: 13; EBV LMP1 NFkB: -4; TWEAK-Fn14 inh: 10; TROY signal inh: 55*; LGR2 antag: 8

Results for Cc1nc2ccccc2c(=O)n1-c1cc([N+](=O)[O-])cc([N+](=O)[O-])c1 ?
MITF TRPM1 HTS: -46; MITF TRPM1 inh: 45; EBV LMP1 NFkB: 4; TWEAK-Fn14 inh: -21; TROY signal inh: 5; LGR2 antag: 2

How did CCCNC(=O)N1[C@@H]2c3ccc(-c4ccccc4OC)c(=O)n3C[C@H]1[C@H](CO)[C@H]2C(=O)O do in these assays?
LGR2 antag: 2

What do the screens show for `c1ccc(Nc2ccc3ccccc3c2)cc1`?
MITF TRPM1 HTS: 95*; MITF TRPM1 inh: -88; EBV LMP1 NFkB: -32; TWEAK-Fn14 inh: -28; TROY signal inh: -58; LGR2 antag: -115

What do the screens show for `COc1cccc(C(c2nnnn2Cc2ccccc2)N2CCC(n3c(=O)[nH]c4ccccc43)CC2)c1OC` (stereo unspecified)?
TWEAK-Fn14 inh: 39; TROY signal inh: 30; LGR2 antag: 19

How did O=c1[nH]c(O)c(N=Nc2ccc3c(c2)OCCO3)c(=O)[nH]1 do in these assays?
MITF TRPM1 HTS: -49; MITF TRPM1 inh: 52; EBV LMP1 NFkB: 36; TWEAK-Fn14 inh: 91*; TROY signal inh: 88*; LGR2 antag: 67*

How did c1ccc(-c2[nH]c(-c3ccccc3)[n+](CC3CO3)c2-c2ccccc2)cc1 (stereo unspecified) do in these assays?
MITF TRPM1 HTS: -13; MITF TRPM1 inh: 15; EBV LMP1 NFkB: 3; TWEAK-Fn14 inh: 80*; TROY signal inh: 41; LGR2 antag: 39

How did Ic1ccccc1CN[C@@H]1C2CCN(CC2)[C@@H]1C(c1ccccc1)c1ccccc1 do in these assays?
MITF TRPM1 HTS: 6; MITF TRPM1 inh: -7; EBV LMP1 NFkB: -17; TWEAK-Fn14 inh: -27; TROY signal inh: -9; LGR2 antag: 70*
